Results reported in the antibiotic and cytotoxicity screens of Wong et al. (2023).
Hit rate of the full screen: of about 39,000 compounds, about 3,300 (8.5%) were called active. This is one part of a sample in which actives are shown more often than they occur.

system: HepG2; test: cytotoxicity call (relative viability < 0.9); conditions: 10 µM

SMILES | cytotoxicity call
C[C@]12C[C@@H]3C[C@](C)(C1)C[C@@](N)(C3)C2 | inactive
CN(C)CCCN1C(=O)[C@@H]2[C@@H](C1=O)[C@@H]1C=C[C@@H]2C1 | inactive
OCc1cccc(Cn2cncn2)c1 | inactive
C[C@H](CO)N1C[C@H](C)[C@@H](CN(C)Cc2ccc(C(F)(F)F)cc2)Oc2ccc(NC(=O)CCCCCC(=O)Nc3ccccc3N)cc2C1=O | inactive
C[C@@H]1CCCCO[C@H](CN(C)Cc2ccc(C(=O)O)cc2)[C@H](C)CN([C@H](C)CO)C(=O)c2cc(NS(=O)(=O)c3ccc(Cl)cc3)ccc2O1 | inactive
CC(C)NC(=O)N(C)C[C@H]1OCCCC[C@H](C)Oc2ccc(NC(=O)C3CCCCC3)cc2C(=O)N([C@H](C)CO)C[C@H]1C | inactive
C[C@@H]1CN([C@H](C)CO)C(=O)c2cccc(NC(=O)c3cnccn3)c2O[C@H]1CN(C)Cc1ccccc1 | active
COCCOC(=O)N1C(=O)[C@@]2(c3ccccc31)[C@H](C(=O)N1CCCCCCC1)[C@H]1C(=O)O[C@H](c3ccccc3)[C@H](c3ccccc3)N1[C@@H]2c1ccc(OCCO)cc1 | inactive
C[C@H](CO)N1C[C@H](C)[C@H](CN(C)Cc2ccc(C(F)(F)F)cc2)Oc2ccc(NS(=O)(=O)c3ccc(Cl)cc3)cc2C1=O | active
C[C@@H]1CN([C@H](C)CO)C(=O)c2cc(NS(=O)(=O)c3ccccc3)ccc2O[C@@H]1CN(C)C(=O)Nc1cccc2ccccc12 | active
COc1ccc(S(=O)(=O)N(C)C[C@@H]2Oc3ccc(NS(=O)(=O)c4c(C)noc4C)cc3C(=O)N([C@@H](C)CO)C[C@H]2C)cc1 | inactive
O=C(O)CN1C(=O)c2cccc3cccc(c23)C1=O | inactive
C=C(C)C1CCC2(CO)CCC3(C)C(CCC4C5(C)CCC(O)C(C)(C)C5CCC43C)C12 (configuration not stated) | active
C[C@@H]1CN([C@@H](C)CO)C(=O)c2cc(NC(=O)Cc3ccccc3)ccc2O[C@@H](C)CCCCO[C@H]1CN(C)Cc1ccc(C(F)(F)F)cc1 | inactive
C[C@@H]1CN([C@@H](C)CO)C(=O)c2cc(NS(=O)(=O)c3cn(C)cn3)ccc2O[C@@H](C)CCCCO[C@H]1CN(C)S(=O)(=O)c1cccs1 | inactive
C[C@H](CO)N1C[C@H](C)[C@H](CN(C)Cc2ccc(C(=O)O)cc2)OCCCC[C@H](C)Oc2ccc(NC(=O)NC3CCCCC3)cc2C1=O | inactive
C[C@H]1CN([C@@H](C)CO)C(=O)c2cc(NS(=O)(=O)c3cn(C)cn3)ccc2O[C@H]1CN(C)Cc1ccccc1 | inactive
C=CC[C@@H](CC(=O)N[C@H](CO)Cc1ccccc1)C(=O)NC[C@H](OC(=O)[C@@H](CC=C)Cc1ccc(F)cc1)c1ccccc1 | active
CC(C)NC(=O)Nc1ccc2c(c1)C(=O)N([C@H](C)CO)C[C@@H](C)[C@H](CN(C)S(=O)(=O)c1cn(C)cn1)OCCCC[C@H](C)O2 | inactive
C[C@@H]1CN([C@@H](C)CO)C(=O)c2cccc(NC(=O)c3ccncc3)c2O[C@@H]1CN(C)S(=O)(=O)c1cccs1 | active
C[C@@H]1O[C@@H](O[C@H]2[C@H](O)[C@@H](O)[C@H](OC(=O)[C@]34CCC(C)(C)C[C@H]3C3=CC[C@H]5[C@@]6(C)CC[C@H](O[C@@H]7O[C@H](C(=O)O)[C@@H](O)[C@H](O)[C@H]7O)C(C)(C)[C@@H]6CC[C@@]5(C)[C@]3(C)CC4)O[C@@H]2CO)[C@H](O)[C@H](O)[C@H]1O | inactive

SMILES | cytotoxicity call
C[C@H]1CN([C@@H](C)CO)C(=O)Cc2cc(NS(=O)(=O)c3ccc(Cl)cc3)ccc2O[C@@H]1CN(C)Cc1ccc(Oc2ccccc2)cc1 | active
C[C@@H]1CN([C@@H](C)CO)C(=O)c2cc(NC(=O)Nc3ccccc3)ccc2O[C@@H](C)CCCCO[C@H]1CN(C)C(=O)Nc1ccc(C(F)(F)F)cc1 | inactive
C[C@@H]1CN([C@H](C)CO)C(=O)CCCn2nncc2CO[C@@H]1CN(C)C(=O)Nc1ccccc1C(F)(F)F | inactive
O=C(O)c1cc(=O)cc(C(=O)O)o1 | inactive
C#CCN(O[C@@H](/C=C/[C@@H](O)Cc1ccccc1)C1CC1)[C@@H](Cc1ccc(-n2cc(COc3ccccc3/C=C(C)/C=C/C(=O)NO)nn2)cc1)C(=O)OC | inactive
Cc1ccc(S(=O)(=O)Nc2ccc3c(c2)C(=O)N([C@@H](C)CO)C[C@@H](C)[C@H](CN(C)Cc2ccc(Cl)c(Cl)c2)O3)cc1 | inactive
C[C@H]1CN([C@@H](C)CO)C(=O)c2cc(C#CCN(C)C)cnc2O[C@@H]1CN(C)C(=O)CCN1CCCCC1 | inactive
C[C@@H]1CN([C@@H](C)CO)C(=O)c2cc(NC(=O)CCCN(C)C)ccc2O[C@@H]1CN(C)Cc1ccccc1 | inactive
C[C@@H]1CN([C@H](C)CO)C(=O)c2cc(NC(=O)CCCN(C)C)ccc2O[C@@H]1CN(C)S(=O)(=O)c1cn(C)cn1 | inactive
C[C@@H]1CCCCO[C@@H](CN(C)C(=O)Nc2ccc3c(c2)OCO3)[C@H](C)CN([C@@H](C)CO)C(=O)c2cc(NC(=O)CCC(F)(F)F)ccc2O1 | inactive
C[C@H](CO)N1C[C@H](C)[C@H](CN(C)Cc2ccc(-c3ccccc3)cc2)Oc2c(NC(=O)Nc3ccc(F)cc3)cccc2C1=O | inactive
COCC(=O)N(C)C[C@@H]1Oc2cc(C#C[C@H](C)O)ccc2S(=O)(=O)N([C@@H](C)CO)C[C@@H]1C | inactive
C[C@H](CO)N1C[C@H](C)[C@@H](CN(C)S(=O)(=O)c2ccc(Cl)cc2)OCCCC[C@H](C)Oc2ccc(NC(=O)c3ccncc3)cc2C1=O | inactive
Cc1ccc(S(=O)(=O)N(C)C[C@@H]2Oc3ccc(NC(=O)Nc4ccc(C(F)(F)F)cc4)cc3C(=O)N([C@@H](C)CO)C[C@H]2C)cc1 | active
CCNC(=O)[C@H]1[C@H](CO)[C@H]2Cn3c(ccc(-c4ccc(OC)cc4)c3=O)[C@@H]1N2S(C)(=O)=O | inactive
COc1cccc(S(=O)(=O)N(C)C[C@H]2Oc3ncc(C#CC(C)C)cc3C(=O)N([C@H](C)CO)C[C@@H]2C)c1 | inactive
NC(=O)C1CCOCC1 | inactive
O=C(CCCCCCC(=O)Nc1ccc(C(=O)NCCOCCOCCNC(=O)c2ccc(NC(=O)CCCCCCC(=O)NO)cc2)cc1)NO | inactive
O=C1C(=Cc2cccs2)CCCC1=Cc1cccs1 | inactive
CC(C)=CCC[C@@H](C)CCO | inactive
C[C@@H]1CCCCO[C@H](CN(C)C(=O)Nc2ccc(C(F)(F)F)cc2)[C@H](C)CN([C@@H](C)CO)C(=O)c2cc(NC(=O)C3CCCCC3)ccc2O1 | inactive
